Assay results as given in ChEMBL document CHEMBL5724796, “Tm Shift (DSF) assay results for EUbOPEN Chemogenomics Library” (2024).
Non-standard residues stand in square brackets, D forms with d. Residues, ends and D or L forms follow the SMILES beside them. *: point of attachment. Benzoyl(4-tBu) = CC(C)(C)c1ccc(C(=O)*)cc1; Lys(Et2) = CCN(CC)CCCC[C@H](N)C(=O)O

These molecules were tested against T1, Transcription intermediary factor 1-alpha (Homo sapiens) (UniProt O15164). Details: Compound concentration 20.0 uM.
T1 sequence (whole entry): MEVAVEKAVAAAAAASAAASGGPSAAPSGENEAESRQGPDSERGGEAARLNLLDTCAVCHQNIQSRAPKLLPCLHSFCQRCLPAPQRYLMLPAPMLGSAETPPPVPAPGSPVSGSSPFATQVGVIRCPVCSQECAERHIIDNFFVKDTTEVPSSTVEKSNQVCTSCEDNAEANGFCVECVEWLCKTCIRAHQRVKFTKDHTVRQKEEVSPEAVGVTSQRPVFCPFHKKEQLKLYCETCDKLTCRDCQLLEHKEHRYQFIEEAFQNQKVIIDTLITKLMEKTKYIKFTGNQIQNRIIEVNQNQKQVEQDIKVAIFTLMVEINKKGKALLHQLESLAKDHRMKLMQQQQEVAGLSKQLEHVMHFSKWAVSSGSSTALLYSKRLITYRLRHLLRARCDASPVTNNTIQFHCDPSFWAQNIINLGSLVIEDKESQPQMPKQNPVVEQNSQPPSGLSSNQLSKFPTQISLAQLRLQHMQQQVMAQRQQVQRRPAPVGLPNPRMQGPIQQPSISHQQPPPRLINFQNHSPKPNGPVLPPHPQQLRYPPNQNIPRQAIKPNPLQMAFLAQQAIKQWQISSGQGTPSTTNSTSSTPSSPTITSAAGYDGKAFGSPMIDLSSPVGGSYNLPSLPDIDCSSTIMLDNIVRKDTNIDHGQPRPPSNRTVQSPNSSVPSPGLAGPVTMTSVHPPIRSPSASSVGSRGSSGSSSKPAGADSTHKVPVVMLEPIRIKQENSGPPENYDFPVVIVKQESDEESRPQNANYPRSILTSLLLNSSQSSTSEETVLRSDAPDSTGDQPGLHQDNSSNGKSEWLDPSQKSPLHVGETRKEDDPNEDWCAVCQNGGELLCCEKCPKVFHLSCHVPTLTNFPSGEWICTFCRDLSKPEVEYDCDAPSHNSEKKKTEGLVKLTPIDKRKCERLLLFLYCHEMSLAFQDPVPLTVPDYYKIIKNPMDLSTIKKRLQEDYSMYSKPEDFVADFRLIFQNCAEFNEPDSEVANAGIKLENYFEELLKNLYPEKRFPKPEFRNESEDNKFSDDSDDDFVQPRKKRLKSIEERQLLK

SMILES | ΔTm [°C]
O=C(CCCCCCNC(=O)c1cnc(N(c2ccccc2)c2ccccc2Cl)nc1)NO | -0.75
O=C1Nc2ccccc2C2(CCN(CC(Cc3ccccc3)Nc3nc4ccc(F)cc4s3)CC2)N1 (centres undefined) | 0.18
C[C@@H]1CN(Cc2ncccn2)C[C@H]1c1nc2c(cnn2C2CCOCC2)c(=O)[nH]1 | 0.61
CNCCCN1c2ccccc2CCc2ccccc21 | 0.96
O=C(NCc1ccc(Cl)cc1)C1CCN(S(=O)(=O)c2cc(Cl)cc(Cl)c2)CC1 | 0.02
COCCOCCn1nc2c(c1C)-c1c(Cl)ccc3c1c(C)c(C(=O)O)n3CCCOc1cc(cc3c(F)c(Cl)ccc13)CCc1cc(nn1C)CSC2 | -3.03
O=c1[nH][nH]c(=O)c2cc(OCc3ccccc3F)ccc12 | 0
CCN(CC)CCCC[C@H](NC(=O)[C@H](CC(C)C)NC(=O)[C@H](C)NC(=O)[C@H](Cc1ccccc1)NC(=O)c1ccc(C(C)(C)C)cc1)C(=O)N[C@@H](CO)C(=O)OC ({Benzoyl(4-tBu)}-FAL[Lys(Et2)]S-OMe) | -1.11
Cc1cc(-c2ccccc2)cc(C(=O)NNS(=O)(=O)c2ccccc2)c1F | -1.85
COc1ccc([C@@H]2CNC(=O)C2)cc1OC1CCCC1 | 0.65
CC(C)[C@@H]1NC(=O)[C@H](Cc2ccc(O)cc2)NC(=O)[C@@H](CC(=O)O)NC(=O)S[C@@H](C(=O)O)NC(=O)[C@H]([C@H](C)O)NC(=O)[C@H](Cc2ccc(O)cc2)NC(=O)[C@H](Cc2c[nH]c3ccccc23)NC(=O)[C@H](CCCNC(=N)N)NC(=O)[C@H](Cc2c[nH]c3ccccc23)NC(=O)[C@H](C)NC(=O)[C@H](CO)NC(=O)[C@H](CCCNC(=N)N)NC(=O)[C@H]([C@H](C)O)NC(=O)[C@H](CC(N)=O)NC(=O)[C@H](Cc2ccc(O)cc2)NC1=O | -0.7
COc1cc(Nc2ncc(F)c(Nc3ccc4c(n3)N(COP(=O)(O)O)C(=O)C(C)(C)O4)n2)cc(OC)c1OC | -1.96
COC(=O)[C@H]1[C@H]2C[C@@H]3c4[nH]c5cc(OC)ccc5c4CCN3C[C@H]2C[C@@H](OC(=O)c2cc(OC)c(OC)c(OC)c2)[C@@H]1OC | -0.4
O=C(CCCCCCNC(=O)c1cnc(N(c2ccccc2)c2ccccc2)nc1)NO | -0.68
CCC[C@@H]1CNCc2c1[nH]c(=O)c(C#N)c2N1CCC2(CC1)CC2 | -0.85
Cc1ccc(F)c2cc(C(=O)N[C@@H]3CCC[C@H](N4CC[C@H](N(C)S(C)(=O)=O)C4)C3)[nH]c12 | -1.39
NC(=O)c1cc(F)cc2c1C(=O)N(C1CCN(C3CCC(F)(F)CC3)CC1)C2 | 1.35
CCCC[C@]1(CC)CS(=O)(=O)c2cc(CNC(CC(=O)O)CC(=O)O)c(OC)cc2[C@@H](c2ccccc2)N1 | 0.38
C[C@@H](Oc1ccc(S(C)(=O)=O)cc1C(=O)N1C[C@@H]2C[C@]2(c2cc(C(F)(F)F)on2)C1)C(F)(F)F | 0.43
CCN(CC)C(=O)/C(C#N)=C/c1cc(O)c(O)c([N+](=O)[O-])c1 | 0.24

SMILES | ΔTm [°C]
Cc1cc(C)c(CNC(=O)c2cc(Cl)c3c(c2C)O[C@@](C)([C@H]2CC[C@H](N(C)C)CC2)O3)c(=O)[nH]1 | -2.02
O=C(CCCCCCC(=O)Nc1ccc([C@H]2O[C@@H](CSc3nc(-c4ccccc4)c(-c4ccccc4)o3)C[C@@H](c3ccc(CO)cc3)O2)cc1)NO | 3.56
Cc1ncc(Cl)cc1NCc1ccc(C(=O)N[C@@H](CC2CCCC2)C(=O)NC2CC2)s1 | 2.21
COc1ccc(CC[C@H]2CCC[C@@H](CCc3ccc(OC)cc3)N2C[C@@H](O)CO)cc1 | -0.71
C=C(C)[C@@H](CC=C(C)C)C[C@@]12C[C@@H](CC=C(C)C)C(C)(C)[C@@](CC=C(C)C)(C(=O)C(C(=O)c3ccc(O)c(O)c3)=C1O)C2=O | -0.01
CNC(=O)c1cc(Nc2ccnc(Nc3ccc(CCNC(=O)OC(C)(C)C)cc3)n2)n[nH]1 | 0.91
O=C(c1cc(Cc2n[nH]c(=O)c3ccccc23)ccc1F)N1CC(CNC2CC2)C1 | 0.44
CCCCOc1c(OC)cc(C(=O)NCC2(N(C)C)CCOCC2)cc1OC | -0.41
Cn1c(=O)cc(N2CCC[C@@H](N)C2)n(Cc2cc(F)ccc2C#N)c1=O | 0.97
CCOCC1(COCC)CCC(c2n[nH]cc2CN(C)CCNC)CC1 | -1.29
CCCNC(=O)[C@H]1O[C@@H]1C(=O)N[C@H](C(=O)N1CCC[C@H]1C(=O)O)[C@@H](C)CC | -0.81
CCS(=O)(=O)N1CC(CC#N)(n2cc(-c3ncnc4[nH]ccc34)cn2)C1 | -0.73
C[C@H]1CO[C@@H]2Cn3cc(C(=O)NCc4ccc(F)cc4F)c(=O)c(O)c3C(=O)N12 | 0.47
CN(C)CCCNC(=O)c1ccc(-c2cc(O)c3ncccc3c2)cc1 | 1.21
COC[C@H](NC(=O)c1ccn(S(C)(=O)=O)c1)C(=O)Nc1nc(-c2cccc(-c3ccn(C)n3)c2)cs1 | -1.12
Cc1c(Nc2ccc(S(=O)(=O)N3CCN(C)CC3)cc2F)nc2ccc(-c3cnn(C4CC4)c3)cn2c1=O | -1.92
COc1cc(C(=O)NCC2(N(C)C)CCCC2)cc(OC)c1OCc1ccccc1 | 3.25
COc1ccc(-c2ccc(-c3cn(C(=O)N4CCCCC4c4ccccc4)nn3)cc2)cc1 (centres undefined) | -0.5
OC[C@H]1O[C@@H](c2ccc(Cl)c(Cc3ccc(O[C@H]4CCOC4)cc3)c2)[C@H](O)[C@@H](O)[C@@H]1O | -0.73
